Our source for the outcome values is PubChem BioAssay AID624114 (Johns Hopkins Ion Channel Center, 2012).

The whole screen tested about 4,000 compounds, of which about 15 (0.4%) were called active.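 Rule for the calls: active = calcium fluorescence ratio, averaged over duplicates, at least 3 SD of the buffer-well ratio, meaning a nonspecific response in receptor-free cells; inactive = the rest.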 Only a sample is shown.

This assay can be described thus: nonspecific Ca2+ flux in HEK293 lacking MrgX1 – cell-based, Fluo-4 calcium flux, duplicate, counter-screen for MrgX1 allosteric activator project, primary screen (AID 624114). As to conditions: parental HEK293 calcium flux, Fluo-4 fluorescence ratio; at 10 µM. In general terms: A change in cytosolic calcium serves as a functional read-out for many receptors and channels.
Regarding `Cc1ccnc(NC(=O)C(C)N2C(=O)c3ccccc3C2=O)c1` (configuration not stated), the outcome was inactive.

With `CCC(C)c1ccccc1N1CC(C(=O)N2CCN(S(=O)(=O)c3ccc(F)cc3)CC2)CC1=O` (configuration not stated), the outcome was inactive. Then `Cc1ccc(Nc2nc(-c3ccc(O)cc3O)cs2)nc1`, with “inactive”; and `CCC(C)Sc1nc(C)nc2c1c(=O)n(C)c(=O)n2C` (configuration not stated), with “inactive”.

As for `Cc1ccnc(-n2sc3ccccc3c2=O)n1`, the outcome was inactive. For the compound `CCOC(=O)C1=C(O)CSC1=Nc1cccc(Cl)c1`, the result was inactive. Then `COCc1nnc(NC(=O)c2ccc3c(c2)OCO3)s1`, with “inactive”; and `CC1(C(=O)O)CCC(C(=O)Nc2ccc(Cl)c(Cl)c2)C1(C)C` (configuration not stated), with “inactive”. As for `CC(C)CNc1ncnc2c1cnn2Cc1ccc(Cl)cc1`, the entry is “inactive”; as for `CCc1ccc(N(CC(=O)Nc2sc3c(c2C(=O)OC)CCCC3)S(C)(=O)=O)cc1`, “inactive”; as for `OCCn1c(-c2ccccc2)csc1=Nc1ccccc1`, “inactive”. Regarding `CCOc1ccc(NC(=O)CCNC(=O)c2ccc(Br)cc2)cc1`, the outcome was inactive. Turning to `Cc1ccc(C(C(=O)NC2CCCCC2)N(C(=O)c2csnn2)C2CC2)o1` (configuration not stated), the result was inactive. As for `COc1ccc(-c2cc(C(F)(F)F)nc(S(C)(=O)=O)n2)cc1OC`, the entry is “inactive”.

With `O=C(C1CCN(S(=O)(=O)c2cnc[nH]2)CC1)N1CCN(Cc2ccc3c(c2)OCO3)CC1`, the result was inactive.

Turning to `O=C(Nc1cccc(Cl)c1)c1cncn1-c1ccc(F)cc1`, the outcome was inactive.

As to `Cc1nonc1C1CCCN1Cc1nc(-c2ccc(F)cc2F)oc1C` (configuration not stated), the result was inactive.

Turning to `Cc1ccc2c(C)c(C(=O)N(C)CCC3CCCCO3)oc2c1C` (configuration not stated), the result was inactive. Then `O=C(CN1CCN(c2ccc(Cl)cc2)CC1)N1CCCC1`, with “inactive”; and `COc1cc2c(cc1O)C(SC)=NC(C)(C)C2`, with “inactive”. Then `FC(F)Oc1ccc(NC(=S)NCc2ccco2)cc1Cl`, with “inactive”; and `COc1ccc(Nc2nnc(C)c3ccccc23)cc1`, with “inactive”.

For the compound `Cc1c(C)c2c(OCC(=O)N[C@@H](C(=O)O)c3ccccc3)cc3c(c2oc1=O)CCC(C)(C)O3`, the outcome was inactive. As for `CCSc1nsc(NC(=O)Nc2cccc(C(C)=O)c2)n1`, the entry is “inactive”; as for `Cc1c(C(=O)N2CCN(c3ccc(F)cc3)CC2)oc2c1C(=O)CCC2`, “inactive”.

Take `O=C(c1cccc(S(=O)(=O)Nc2ccccc2Cl)c1)N1CCN(C(=O)c2ccco2)CC1`: the outcome was inactive. As for `O=C(Cn1c(-c2cncs2)nc2ccccc21)NC1CCCC1`, the entry is “inactive”. As for `CC1(C)CC2CC(C)(CN2c2ncnc3ccc(Br)cc23)C1` (configuration not stated), the entry is “inactive”; as for `CCOC(=O)c1c(NC(=O)CSc2cn(CC)c3ccccc23)sc2c1CCC2`, “inactive”; as for `O=C(O)CSC(NC(=O)c1cccnc1)(C(F)(F)F)C(F)(F)F`, “inactive”. Then `CCOC(=O)N1CCN(C(=O)COCc2cc(-c3ccc4c(c3)OCO4)on2)CC1`, with “inactive”.

As to `COc1ccc(C(=O)Nc2c(N)nc(SCC(=O)N3CCC(C)CC3)[nH]c2=O)cc1OC`, the outcome was inactive. As for `CCOc1cc(-c2conc2N)cc(OCC)c1OCC`, the entry is “inactive”.

In the case of `O=C1CCCN1CCCNC(=S)Nc1ccc(F)c(Cl)c1`, the result was inactive. As for `COc1ccc(C(=O)NNC(=S)NC(=O)c2ccccc2)cc1`, the entry is “inactive”; as for `Nc1ccc(Oc2ccc(Cl)cc2)cc1`, “inactive”; as for `CN(CC(=O)Nc1ccccc1Cl)C(=O)COc1cccc2c1OC(C)(C)C2`, “inactive”.

As to `CCOc1ccc2nc(/N=C/c3nc(-c4ccccc4)oc3O)sc2c1`, the result was inactive. For `FC(F)(F)c1cc(-c2cccs2)nc(NCc2ccco2)n1`, the outcome was inactive. Then `O=C(CSc1c2c(nc3ccc(Cl)cc13)CCCC2)NCc1ccco1`, with “inactive”. With `COc1ccc(Nc2nc(-c3cccnc3)nc3ccccc23)cn1`, the result was inactive.

For `CN(C)CCn1c(=S)[nH]c2ccc(Cl)cc2c1=O`, the outcome was inactive.

For the compound `COC(=O)c1sccc1NS(=O)(=O)c1ccc(F)cc1F`, the outcome was inactive. As for `COc1ccc2c(c1)OC(O)(C(F)(F)C(F)F)CC2=O` (configuration not stated), the entry is “inactive”; as for `CC(C)NC(=S)Nc1cccc2cnccc12`, “inactive”. As for `C=CCNC(=O)c1cc(-c2ccccc2O)on1`, the entry is “inactive”; as for `O=C(Nc1ccccc1N1CCCCC1)c1ccc2nccnc2c1`, “inactive”; as for `Cc1ccc2c(c1)c1ncnc(N3CCc4ccccc4C3)c1n2C`, “inactive”. Then `CCc1ccc2nc3sc(C(=O)Nc4nnc(CC)s4)c(N)c3cc2c1`, with “inactive”.

With `COc1ccc(C(=O)NC(=S)NNC(=O)c2c(-c3ccccc3)noc2C)cc1`, the outcome was inactive.

`COc1ccccc1N(CC(=O)N1CCCCC1)S(=O)(=O)c1ccccc1`: the result was inactive. As for `CC(C)OCCCNc1ncnc2c1[nH]c1ccc(F)cc12`, the entry is “inactive”. Then `COc1cc(CCC(=O)Nc2ccncc2Cl)cc(OC)c1OC`, with “inactive”; and `CCCc1[nH]nc2c1C(c1ccc(Br)s1)C(C#N)=C(N)O2` (configuration not stated), with “inactive”.

In the case of `O=C(Cc1ccccn1)c1ccc(O)cc1O`, the result was inactive. As for `Cc1cccn2c(=O)c(/C=C3\SC(=S)N(CC(C)C)C3=O)c(NCCCOC(C)C)nc12`, the entry is “inactive”; as for `O=C(Nc1ccccc1N1CCOCC1)c1csc2c1CCCC2`, “inactive”. As for `Brc1ccccc1C1Nc2cccc3cccc(c23)N1`, the entry is “inactive”. As for `Cc1ccc(NC2(C#N)C(=O)Nc3ccccc32)cc1` (configuration not stated), the entry is “inactive”; as for `Cc1nccn1CCC1CCCCN1C(=O)CCc1nnc(-c2ccsc2)o1` (configuration not stated), “inactive”. As to `OCc1ccc(OCCCOc2cccc3cccnc23)cc1`, the outcome was inactive.

For `COc1ccc(NC(=O)c2cc(-c3ccc(C)o3)nc3ccccc23)cc1`, the outcome was inactive. As for `CN1/C(=C\C=C2\N=C(c3ccc(F)cc3)OC2=O)C(C)(C)c2ccccc21`, the result was inactive. Take `COc1cc(C)c(C)cc1S(=O)(=O)N1CCCc2ccccc21`: the outcome was inactive. For the compound `Cc1ccc(CS(=O)(=O)c2ncc(Cl)c(C(=O)Nc3nnc(C)s3)n2)cc1`, the outcome was inactive. In the case of `O=C(Nc1nnc(-c2ccccc2)o1)c1cc(-c2cccs2)nc2ccccc12`, the outcome was inactive.

As for `COC(=O)Cn1c(O)c(N=NC(=O)OC)c2ccccc21`, the outcome was inactive.

Turning to `CN(c1cccc(NC(=O)Nc2ccc(Cl)cc2)c1)S(C)(=O)=O`, the outcome was inactive.

On to `CCc1cc(=O)oc2cc(C)cc(OCC(=O)N3CCC[C@@H]3C(=O)O)c12`, for which the outcome was inactive. As for `CCOC(=O)c1c(C)[nH]c(=S)c(C#N)c1-c1ccccc1`, the entry is “inactive”. Then `CCOc1ccccc1C1CC(c2ccc(Cl)cc2)Nc2nc(N)nn21` (configuration not stated), with “inactive”; and `Cc1c(C(=O)N2CCCc3ccccc32)sc2nc(-c3ccccc3)cn12`, with “inactive”; and `O=C(Cc1nc2ccccc2[nH]c1=O)c1ccc(Cl)cc1`, with “inactive”. As for `COc1cc(C2/C(=C(\O)c3ccc4c(c3)CC(C)O4)C(=O)C(=O)N2Cc2ccco2)ccc1O` (configuration not stated), the entry is “inactive”; as for `CCc1nnc(NC(=O)CSc2nc3c(c(=O)n2-c2ccccc2OC)SCC3)s1`, “inactive”. In the case of `N=C(N)SCc1cccc2ccccc12`, the outcome was inactive. As for `CCCCC(=O)NNC(=S)NC(=O)C(c1ccccc1)c1ccccc1`, the entry is “inactive”. As to `Cc1occc1C(=O)Nc1nnc(-c2ccncc2)s1`, the outcome was inactive.

Consider `Cc1ccc2nc(-c3ccc(NC(=O)c4cccnc4)cc3)oc2c1`, for which the result was inactive. Then `COCCNC(=O)C1CCN(S(=O)(=O)c2ccc3c(c2)OCCO3)CC1`, with “inactive”; and `CCN(CC)c1ccc(C2C3CCCCC3(O)CCN2CC(=O)Nc2ccccc2)cc1` (configuration not stated), with “inactive”. As for `COC(=O)c1c(NC(=O)CN(c2ccc(C)c(C)c2)S(C)(=O)=O)sc2c1CCCC2`, the entry is “inactive”; as for `CC(C)(C)Nc1c(-c2cccs2)nc2ccccn12`, “inactive”; as for `Cc1onc(-c2ccccc2)c1C(=O)NNC(=S)NC(=O)c1ccc(F)cc1`, “inactive”.

For `COc1cccc(CCNC(=O)COc2cccc3c2OC(C)(C)C3)c1`, the result was inactive.

Turning to `COc1ccc(-n2c(SCC(=O)NCc3ccco3)nnc2-c2c[nH]c3ccccc23)cc1`, the outcome was inactive.

As for `CCS(=O)(=O)c1ccc2c(c1)N(S(=O)(=O)c1ccccc1)CC(C(=O)O)O2` (configuration not stated), the outcome was inactive.

Take `Cc1nn(C(=O)c2ccoc2C)c(N)c1-c1ccccc1`: the result was inactive. As for `O=C(COC(=O)C1CCN(S(=O)(=O)c2ccc3c(c2)OCCO3)CC1)Nc1ccccc1OC(F)F`, the entry is “inactive”. As for `CC(=O)N(C)c1ccc(NC(=O)C(F)(F)F)cc1`, the entry is “inactive”; as for `O=C(CC(O)(C(F)(F)F)C(F)(F)F)Nc1ccc(Cl)c(Cl)c1`, “inactive”.

With `O=C(CCN1CCc2ccccc2C(O)(c2ccccc2)C1)c1ccc2c(c1)OCCO2` (configuration not stated), the outcome was inactive.

As to `COc1ccc(C2SCCN2S(=O)(=O)c2ccccc2)cc1OC` (configuration not stated), the outcome was inactive. Regarding `CCc1cc2c(SCC(=O)Nc3ncc(Cl)c(C)c3Cl)ncnc2s1`, the outcome was inactive. Then `CCOC(=O)c1c(NC(=O)CNC2CCCc3ccccc32)sc(C(N)=O)c1C` (configuration not stated), with “inactive”; and `O=S(=O)(c1ccc2ccccc2c1)N1CCN(S(=O)(=O)N2CCOCC2)CC1`, with “inactive”; and `Cc1cc(=O)oc2cc(NC(=O)C3CC(=O)N(Cc4ccccc4)C3)ccc12` (configuration not stated), with “inactive”. Turning to `CCN(C(=O)CSc1nnc2ccccn12)C1CCS(=O)(=O)C1` (configuration not stated), the result was inactive. Then `CC(=O)N(C1=C(Cl)C(=O)c2ccccc2C1=O)c1ccc(C(=O)O)cc1`, with “inactive”. For the compound `COc1ccc(C(=O)CSc2n[nH]c(N)n2)cc1`, the result was inactive. As for `O=C(Nc1ccccc1)c1nnsc1S(=O)(=O)c1ccc(Cl)cc1`, the entry is “inactive”; as for `Cc1ccc2cc(/C=N/Nc3ccc(C(=O)O)cc3)c(Cl)nc2c1`, “inactive”; as for `c1ccc(-c2[nH]ncc2-c2nc3ccccc3[nH]2)cc1`, “inactive”.

As for `COc1ccccc1Oc1nc(-c2cccnc2)nc2ccccc12`, the result was inactive. As for `O=c1c2cc(Br)ccc2nc(-c2cccc(Cl)c2)n1O`, the entry is “inactive”; as for `COc1ccc([N+](=O)[O-])cc1NC(=O)COC(=O)/C=C/c1ccco1`, “inactive”; as for `C=CCSc1nc(Cc2ccc(Cl)cc2)nc2ccccc12`, “inactive”. Then `NC(=O)c1c(Nc2nc3c(F)cccc3s2)sc2c1CCCC2`, with “inactive”. Consider `CCN(CC)CC(=O)Nc1nn(-c2ccccc2)nc1C(N)=O`, for which the result was inactive. Then `Cc1ccc(C(=O)COC(=O)CCN2C(=O)C3C4CC(C(Br)C4Br)C3C2=O)cc1` (configuration not stated), with “inactive”; and `Cc1ccc(-n2cnc3ncnc(-c4ccccc4)c32)cc1`, with “inactive”. In the case of `CCOC(=O)Nc1ccc2c(c1)N(C(=O)CCN1CCN(CCO)CC1)c1ccccc1CC2`, the result was inactive.
